A selection: hits, their analogues and other compounds. The true share with any hit is near 6.2%.
ATXN viability: reduces viability in counter-screen for ATXN expression inhibitors; S2 cells (HEK-293 line with an ATXN2-luciferase reporter) viability, CellTiter-Fluor protease fluorescence, 24 h; Potency, µM (titrated, usually from 56.7 µM), most hits filed as cytotoxic; 400,000 compounds, 0.49% hits; further: nearly all actives have a fitted effect of over 40% in size
KB-3-1 cytotox: kills parental KB-3-1 adenocarcinoma cells; KB-3-1 viability, CellTiter-Glo ATP luminescence, 72 h; Potency, µM (highest dose often 46.1 µM), hits mostly cytotoxic; 400,000 compounds, 1.4% hits; AID 1347075; further: on the % scale 0 is the no-effect control and ±100 the full control effect; nearly all actives have a fitted effect of over 60% in size
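Multi-concentration cytotoxicity screen in KB-3-1 cells grown in DMEM lacking phenol red with 10% FBS. After 72 h at 37 °C with compound, ATP-dependent luminescence was recorded.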
HT1080NT lethal: kills 2HG-producing HT-1080-NT fibrosarcoma cells; AID 686970; 360,000 compounds, 1.6% hits; HT-1080-NT fibrosarcoma viability, CellTiter-Glo ATP luminescence, 48 h; Potency, µM (doses to about 46.1 µM), without a hit: at the highest dose activity, negative = less viability, usual class: cytotoxic;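 further: NT is the 2HG producing partner of a matched IDH1 knockdown line; 0% = DMSO-treated cells and -100% = media-only wells without cells; nearly all actives have a fitted effect of over 55% in size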
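Fibrosarcoma NT cells, 750 per well in 5% FBS RPMI, were exposed to compound for 48 hours. Viability: CellTiter-Glo luminescence.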
ATXN2 expr inh: inhibitors of ATXN2 expression; Potency, µM (series often up to 57 µM), without a hit: at the highest dose activity change, negative = inhibition, usual class: inhibitors; HEK-293 ATXN2-luciferase reporter, luminescence, 24 h; 360,000 compounds, 0.72% hits; further: on the % scale 0 is the no-effect control and ±100 the full control effect; nearly all actives have a fitted effect of over 55% in size
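ATXN2-luciferase reporter cells (luciferase flanked by upstream and downstream ATXN2 gene portions) were treated 24 h at 37 °C with compounds at up to 57 uM. SteadyGlo luminescence gave expression; GF-AFC fluorescence gave viability.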
KB-V1 MDR tox: kills drug-selected multidrug resistant KB-V1 cells; KB-V1 MDR cells viability, CellTiter-Glo, 72 h; Potency, µM (series often up to 46.1 µM), actives largely listed as cytotoxic; 400,000 compounds, 3.4% hits; AID 1347076; further: on the % scale 0 is the no-effect control and ±100 the full control effect; nearly all actives have a fitted effect of over 60% in size
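Cytotoxicity toward P-gp-expressing KB-V1 cells was determined as loss of CellTiter-Glo luminescence after 72 h at 37 degrees C. Compounds were tested in quantitative HTS format across a concentration range, with curves fitted to normalized data.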
HT1080 IDH1KD tx: kills HT-1080 cells with IDH1 knockdown. AID 686971. HT-1080 IDH1 knockdown viability, ATP luminescence, 48 h. Potency, µM (highest dose often 46.1 µM), inactives show top-dose activity, negative = toxicity, most hits filed as cytotoxic. 360,000 compounds, 2% hits;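 further: 0% = DMSO wells and -100% = cell-free medium wells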
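In this qHTS, HT-1080 cells depleted of IDH1 are exposed for 48 h at 37 °C to compound titrations. Toxicity is scored from CellTiter-Glo luminescence, with DMSO as full viability and medium alone as none.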
* marks the source's active call; other numbers are inactive results; i = inactive; u = inconclusive; x = no result shown; ! = not confirmed by another sample; [ ] = another dose, or the depositor's remark. The call rests on the fitted dose curve; in most records, active means well fitted curve in the direction sought with a large enough effect; inconclusive means small, poorly fitted or top-dose-only effect, or another doubt; inactive means no such curve, though single readings can be large; an effect the other way counts as inactive or inconclusive. Potency means the concentration at half of the fitted maximal effect.

SMILES	ATXN viability	KB-3-1 cytotox	HT1080NT lethal	ATXN2 expr inh	KB-V1 MDR tox	HT1080 IDH1KD tx
Cc1cc(C)n2c(Nc3c(C)cccc3C)c(-c3ccccn3)nc2n1	u	u	u	u	u	18.4µM*
COc1ccc(NC(=O)CCn2c(-c3ccc(F)cc3)cc(C(C)=O)c2C)c(OC)c1	x	i	x	x	i	x
Cc1noc(C)c1COc1ccc(C(=O)N2CCN(S(=O)(=O)c3ccc(F)cc3)CC2)cc1	i	i	-7.0%	4.3%	8.2µM*	-6.3%
Cc1cc(C)c2c(NC(=O)c3ccccc3Cl)c(C(=O)NCc3ccc(Cl)cc3)sc2n1	i	u	x	-1.1%	u	x
NC1=NC(=Nc2cccc(S(N)(=O)=O)c2)c2ccccc21	i	i	-7.9%	x	i	-1.0%
Oc1ccc2sc(-c3ccccc3O)c(-c3ccc(OCCN4CCCCC4)cc3)c2c1	u	u	u	u	i	16.4µM*
Cc1ccc(CNC(=O)c2ccc(CSCc3c(F)cccc3Cl)o2)cc1	i	i	x	15.1%	i	x
Cc1ccc(CNC(=O)CN2CCN(Cc3ccc(F)cc3)C2=O)cc1	i	i	x	0.4%	i	x
CC1=C(CC[C@@H](C)CO)OC2CC3C4CCC5CC(O)CCC5(C)C4CC(=O)C3(C)C12 (stereo partly specified)	u	i	-17.6%	25.1µM*	u	-8.9%
N#Cc1ccc(C(=O)Nc2nnc(-c3cccs3)o2)cc1	i	u	-20.3%	u	i	-27.6%
CCCC(=O)Nc1nc2ccc(S(=O)(=O)N3CCCCC3)cc2s1	u	13µM*	u	-15.9%	u	4.11µM*
COc1ccccc1CNc1nc(NCC2CC2)nc2ccsc12	x	u	u	u	i	14.6µM*
COc1cc2c(cc1OC)C(C)N(CCc1ccc(Cl)cc1)CC2 (stereo unspecified)	i	i	11.6µM*	-31.8%	u	u
O=c1[nH]ncc(N/N=C\c2cccnc2)c1Cl	i	i	-0.6%	x	u	2.4%
Cc1ccc(-c2cn(-c3ccccc3)c(SCC(=O)NC3CCS(=O)(=O)C3)n2)cc1C (stereo unspecified)	i	i	3.2%	62.9%	3.66µM*	2.7%
CCCC(=O)NC(NC(=S)Nc1ccc(N=Nc2ccccc2)cc1)C(Cl)(Cl)Cl (stereo unspecified)	x	14.6µM*	u	u	18.4µM*	18.4µM*
CC(C)(C)n1nnnc1C(CCc1ccccc1)N1CCN(C/C=C/c2ccccc2)CC1 (stereo unspecified)	u	u	u	-28.4%	u	u
COC(=O)C(=Cc1ccc(OCc2ccc([N+](=O)[O-])cc2)c(OC)c1)C(=O)OC	u	i	u	u	u	u
Cc1cccc(C(C)C)c1NC(=O)C1CN(S(=O)(=O)c2ccccc2)CCN1S(=O)(=O)c1ccccc1 (stereo unspecified)	i	i	7.5%	-6.5%	4.11µM*	2.5%
CCOC(=O)C[C@H]1c2ccccc2S(=O)(=O)N1Cc1cccc(C(F)(F)F)c1	i	16.4µM*!	0.0%	-10.6%	10.3µM*!	0.3%
CCn1cc2nc(SCc3cccc(C(F)(F)F)c3)n(Cc3ccc(Cl)cc3)c(=O)c2n1	i	u	x	-2.6%	u	x
O=C(CSc1nc2ccccc2c(=O)n1CCCN1CCOCC1)Nc1ccccc1OC(F)F	i	i	7.5%	-6.9%	i	-0.3%
O=[N+]([O-])c1ccc(N=Nc2ccc(O)c3ccccc23)cc1	u	u	25.9µM*	u	14.6µM*	u
Cc1ccc(C)c(-n2c(-c3ccc(Br)cc3)csc2=NC(=O)c2ccccc2F)c1	i	11.6µM*	19.9%	-9.6%	u	8.9%
O=C(c1ccc(N2CCC(NCCCn3ncc4ccccc43)CC2)cc1)N1CCOCC1	i	x	x	x	x	x
SMILES	ATXN viability	KB-3-1 cytotox	HT1080NT lethal	ATXN2 expr inh	KB-V1 MDR tox	HT1080 IDH1KD tx
CCn1nc(C)cc1C(=O)N1CCC2(CC1)c1ccccc1[C@@H](NC(=O)c1cccnc1)[C@@H]2O	i	x	x	x	x	x
Cc1cc(C2CCCCC2)n(O)c(=O)c1	20µM*!	i	8.2µM*	17.8µM*	u	18.4µM*
Cc1nnsc1C(=O)N1CCCC(C)(C(=O)NS(=O)(=O)C2CC2)C1 (stereo unspecified)	i	i	26.7%	4.5%	i	0.8%
OC1(c2ccc(Br)cc2)CCNCC1	i	i	22.4µM*	u	i	u
Cc1ccc(S(=O)(=O)N2CCCN(S(=O)(=O)c3ccc(C)c(C)c3)CC2)cc1C	u	i	9.1%	-16.8%	4.11µM*	8.7%
CCN(CC)C(=S)NC(=O)c1cc(OC)c(OC)c(OC)c1	i	i	23.1µM*	-2.5%	i	-11.1%
CC(=O)C[C@H]1c2cc(C(F)(F)F)ccc2S(=O)(=O)N1c1ccccc1	i	u	0.0%	0.4%	8.2µM*!	-0.5%
Cc1cc(NC(=O)CCCSc2nc(-c3ccco3)cc(C(F)(F)F)n2)n(-c2ccccc2)n1	i	i	-10.7%	-14.9%	2.91µM*	u
NC(=O)c1ncn([C@@H]2O[C@H](CO)[C@@H](O)[C@@H]2O)c1N	x	x	x	-13.5%	x	x
COc1ccc2cc(C(=O)C3CCCN(Cc4cnc(C)s4)C3)ccc2c1 (stereo unspecified)	i	u	u	u	9.2µM*	-26.0%
Cc1cc(C(=O)CSc2nnnn2-c2ccc(O)cc2)c(C)n1Cc1ccc2c(c1)OCO2	i	u	-1.4%	-5.7%	14.6µM*	-4.8%
O=S1(=O)CCOC[C@H](CC2CCCCC2)N1Cc1cccc(C(F)(F)F)c1	i	u	-16.1%	-26.2%	13µM*!	-0.4%
O=C(c1cc(-c2ccccc2)nn1-c1ccccc1)N1CCN(S(=O)(=O)c2ccc(F)cc2)CC1	i	i	0.4%	5.8%	u	-0.9%
COc1ccc(CNc2nc3ccccc3n2CCN2CCCCC2)c(OC)c1	u	i	-13.3%	-23.4%	18.4µM*	-24.9%
Cn1c(C(=O)NCc2ccc3c(c2)OCO3)cc2sccc21	i	i	-28.0%	6.7%	16.4µM*	-29.3%
COc1ccc(N=c2cc(-c3ccc(O)cc3)oc3ccccc23)cc1	i	u	14.6µM*	-23.4%[11.3 µM]	u	16.4µM*
CCOc1ccc(NC(=O)CC2C(=O)N(c3ccc(OC)cc3)C(=O)N2CCC2=CCCCC2)cc1 (stereo unspecified)	u	i	x	0.7%	u	x
COc1ccccc1NC(=O)CN(C)S(=O)(=O)c1cc(C)ccc1OC	i	i	3.2%	-13.0%	20.6µM*	-2.3%
O=C(N/N=C/C=C/c1ccccc1[N+](=O)[O-])c1ccncc1	i	i	-2.6%	8.5%	u	-12.9%

Bioassay records (PubChem)
